Experimental data as given in PubChem BioAssay.
Unmarked numbers belong to inactive results. A call without a number means that no potency is given here. For some of these results: Potency and affinity values are given separately. Activity calls are given as the source filed them. Unless noted, how the calls were made is not given here.

Key:
[1] = antimalarial activity against Dd2 strain (AID 2302;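 active means growth inhibition above 50% at the single 2 µM test dose, taken to imply half-maximal potency below 2 µM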); conditions: P. falciparum Dd2 in RBCs, LDH growth readout, 72 h; at 2 µM; hits give high values
[2] = HepG2 cytotoxicity, primary screen, cytotoxicity control for P. falciparum antimalarial project, cell-based, ATP luminescence (AID 2303;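 active means inhibition above 50%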); conditions: HepG2 viability, 24-48 h, at 10 µM, hits give high values
[3] = molecular target: L-lactate dehydrogenase (Plasmodium falciparum (isolate CDC / Honduras)) (UniProt Q27743); assay: PfLDH activity inhibition – cell lysate, 3D7 strain, counter-screen for P. falciparum growth inhibition project (AID 2304); conditions: P. falciparum 3D7 crude extract, LDH APAD/NBT absorbance; at 2 µM; hits give high values
[4] = inhibition of 3D7 malaria parasite growth – strain 3D7 (AID 2306); conditions: P. falciparum 3D7 erythrocytic growth, LDH absorbance, 72 h; at 2 µM; hits give high values
[5] = molecular target: Calcium-dependent protein kinase 1 (Plasmodium falciparum (isolate 3D7)) (UniProt P62344); assay: PfCDPK1 kinase inhibitors, biochemical, TCAMS library (AID 1159585; cut-off not given, nearly all actives have IC50 up to about 0.98 µM;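 further: inhibitors leave more ATP so luminescence rises with inhibition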); conditions: recombinant PfCDPK1, Kinase-Glo ATP depletion luminescence
[6] = molecular target: Plasmodium falciparum protein kinase 6 (PK6, PF3D7_1337100) (UniProt Q8IDW1); assay: PfPK6 kinase inhibitors, biochemical, TCAMS library (AID 1159586); conditions: recombinant PfPK6, Kinase-Glo ATP depletion luminescence
[7] = molecular target: Protein kinase 7 (PK7), Plasmodium falciparum 3D7 (PF3D7_0213400) (UniProt Q7YTF7); assay: inhibition of Plasmodium PK7 catalytic activity – biochemical, TCAMS antimalarial set, Kinase-Glo luminescence (AID 1159587); conditions: recombinant PfPK7, Kinase-Glo ATP depletion luminescence
[8] = molecular target: Calcium-dependent protein kinase 4 (Plasmodium falciparum (isolate 3D7)) (UniProt Q8IBS5); assay: PfCDPK4 kinase inhibitors, biochemical, TCAMS library (AID 1159588; cut-off not given, nearly all actives have IC50 up to about 0.91 µM); conditions: recombinant PfCDPK4, Kinase-Glo ATP depletion luminescence
Calcium-dependent protein kinase 4 (Plasmodium falciparum (isolate 3D7)), sequence (Q8IBS5 whole entry, looked up): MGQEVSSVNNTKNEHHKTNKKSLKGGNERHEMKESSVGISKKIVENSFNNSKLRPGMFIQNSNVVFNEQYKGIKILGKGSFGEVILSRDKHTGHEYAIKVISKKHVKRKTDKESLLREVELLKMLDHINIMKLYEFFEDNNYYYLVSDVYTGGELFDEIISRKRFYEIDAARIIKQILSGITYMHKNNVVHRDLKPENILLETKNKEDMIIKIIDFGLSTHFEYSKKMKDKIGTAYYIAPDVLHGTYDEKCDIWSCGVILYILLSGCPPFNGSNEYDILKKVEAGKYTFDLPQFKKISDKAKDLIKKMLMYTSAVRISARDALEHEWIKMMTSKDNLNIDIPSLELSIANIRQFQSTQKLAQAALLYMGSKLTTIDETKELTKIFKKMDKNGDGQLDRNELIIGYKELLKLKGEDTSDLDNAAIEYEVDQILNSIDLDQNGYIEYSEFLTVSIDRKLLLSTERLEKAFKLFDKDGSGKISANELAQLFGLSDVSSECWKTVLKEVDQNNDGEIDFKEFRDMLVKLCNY

Protein kinase 7 (PK7), Plasmodium falciparum 3D7 (PF3D7_0213400), sequence (Q7YTF7 1-343): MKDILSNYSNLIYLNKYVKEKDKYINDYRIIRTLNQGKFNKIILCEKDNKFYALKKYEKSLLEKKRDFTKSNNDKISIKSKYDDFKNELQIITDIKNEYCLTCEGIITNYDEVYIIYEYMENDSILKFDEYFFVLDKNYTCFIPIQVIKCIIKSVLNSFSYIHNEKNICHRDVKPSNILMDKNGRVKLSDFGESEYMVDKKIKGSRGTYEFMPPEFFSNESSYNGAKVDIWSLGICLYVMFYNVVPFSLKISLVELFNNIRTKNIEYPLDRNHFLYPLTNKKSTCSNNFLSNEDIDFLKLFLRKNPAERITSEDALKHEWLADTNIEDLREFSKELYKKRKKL
Plasmodium falciparum protein kinase 6 (PK6, PF3D7_1337100), sequence (Q8IDW1 1-305): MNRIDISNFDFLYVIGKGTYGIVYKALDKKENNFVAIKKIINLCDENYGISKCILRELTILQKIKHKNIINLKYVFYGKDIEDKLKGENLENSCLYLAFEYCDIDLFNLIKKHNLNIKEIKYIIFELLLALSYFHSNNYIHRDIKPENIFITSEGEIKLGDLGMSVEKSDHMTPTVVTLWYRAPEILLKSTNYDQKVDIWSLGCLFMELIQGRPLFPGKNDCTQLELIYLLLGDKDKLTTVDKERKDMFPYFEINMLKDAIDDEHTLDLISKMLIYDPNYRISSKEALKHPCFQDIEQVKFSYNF
Calcium-dependent protein kinase 1 (Plasmodium falciparum (isolate 3D7)), sequence (P62344 whole entry, looked up): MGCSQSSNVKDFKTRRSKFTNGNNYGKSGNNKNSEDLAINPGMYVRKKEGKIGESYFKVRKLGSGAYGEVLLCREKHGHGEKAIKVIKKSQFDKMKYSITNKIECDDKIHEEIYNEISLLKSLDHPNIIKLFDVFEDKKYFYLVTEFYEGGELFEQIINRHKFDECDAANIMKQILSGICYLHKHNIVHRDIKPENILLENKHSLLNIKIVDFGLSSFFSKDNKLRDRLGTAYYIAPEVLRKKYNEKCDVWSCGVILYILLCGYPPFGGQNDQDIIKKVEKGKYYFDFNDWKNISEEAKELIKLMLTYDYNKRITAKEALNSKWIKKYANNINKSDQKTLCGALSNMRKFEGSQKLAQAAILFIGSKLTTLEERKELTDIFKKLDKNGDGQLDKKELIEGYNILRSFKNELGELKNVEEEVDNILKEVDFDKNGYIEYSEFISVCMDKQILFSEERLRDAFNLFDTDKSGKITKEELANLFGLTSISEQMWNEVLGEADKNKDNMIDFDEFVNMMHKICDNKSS
L-lactate dehydrogenase (Plasmodium falciparum (isolate CDC / Honduras)), sequence (Q27743 whole entry, looked up): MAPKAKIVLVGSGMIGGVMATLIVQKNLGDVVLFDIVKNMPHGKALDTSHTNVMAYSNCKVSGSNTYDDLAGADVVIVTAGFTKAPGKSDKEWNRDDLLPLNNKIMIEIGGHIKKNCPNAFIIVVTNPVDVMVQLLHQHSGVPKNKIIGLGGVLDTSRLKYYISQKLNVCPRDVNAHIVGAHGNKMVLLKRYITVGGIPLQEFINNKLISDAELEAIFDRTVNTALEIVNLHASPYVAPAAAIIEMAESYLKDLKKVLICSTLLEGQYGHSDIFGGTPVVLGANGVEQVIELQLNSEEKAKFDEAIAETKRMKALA

CN(C)Cc1ccc(CN2CCN(CCOc3ccc(-c4ccc(Cl)cc4)cc3)CC2)o1
growth inhibition [1]: 21%
inhibition [2]: 75% (active)
inhibition [3]: -1%
growth inhibition [4]: 90% (active)
outcome [5]: inactive
outcome [6]: inactive
outcome [7]: inactive
outcome [8]: inactive

CC(C)CCN=C(N)Nc1ccc(OCCCCCOc2ccc(NC(N)=NCCC(C)C)cc2)cc1
growth inhibition [1]: 67% (active)
inhibition [2]: 14%
inhibition [3]: 6%
growth inhibition [4]: 85% (active)
outcome [5]: inactive
outcome [6]: inactive
outcome [7]: inactive
outcome [8]: inactive

CCCCCc1cnc2nc(N)nc(N)c2c1C
growth inhibition [1]: 23%
inhibition [2]: 64% (active)
inhibition [3]: -3%
growth inhibition [4]: 96% (active)
outcome [5]: inactive
outcome [6]: inactive
outcome [7]: inactive
outcome [8]: inactive

Clc1ccc2c(N3CCN(CCN4CCN(c5ccnc6cc(Cl)ccc56)CC4)CC3)ccnc2c1
growth inhibition [1]: 100% (active)
inhibition [2]: 10%
inhibition [3]: 1%
growth inhibition [4]: 99% (active)
outcome [5]: inactive
outcome [6]: inactive
outcome [7]: inactive
outcome [8]: inactive

O=C(/C=C/c1ccc(Cl)c(Cl)c1)NCCCCCN1CCC(c2c[nH]c3ccccc23)CC1
growth inhibition [1]: 7%
inhibition [2]: 33%
inhibition [3]: -2%
growth inhibition [4]: 99% (active)
outcome [5]: inactive
outcome [6]: inactive
outcome [7]: inactive
outcome [8]: inactive

CCSc1nc2sc3c(c2c(=O)n1-c1ccccc1)CCN(C)C3
growth inhibition [1]: 71% (active)
inhibition [2]: 16%
inhibition [3]: -3%
growth inhibition [4]: 83% (active)
outcome [5]: inactive
outcome [6]: inactive
outcome [7]: inactive
outcome [8]: inactive

CC(=O)c1sc2ccccc2c1O
growth inhibition [1]: -2%
inhibition [2]: 14%
inhibition [3]: 6%
growth inhibition [4]: 91% (active)
outcome [5]: inactive
outcome [6]: inactive
outcome [7]: inactive
outcome [8]: inactive

N#Cc1ccc(-c2ccc(C(=O)NCCCCN3CCC(c4cc(Br)c5c(c4O)CCCC5)CC3)cc2)cc1
growth inhibition [1]: 50% (active)
inhibition [2]: 93% (active)
inhibition [3]: 7%
growth inhibition [4]: 101% (active)
outcome [5]: inactive
outcome [6]: inactive
outcome [7]: inactive
outcome [8]: inactive

COC(=O)Nc1cc(C(F)(F)F)ccc1N1CCC(CNS(=O)(=O)c2ccc(OC)cc2)CC1
growth inhibition [1]: 95% (active)
inhibition [2]: 13%
inhibition [3]: 0%
growth inhibition [4]: 99% (active)
outcome [5]: inactive
outcome [6]: inactive
outcome [7]: inactive
outcome [8]: inactive

Cc1cccc2[nH]c(-c3ccc(-c4cccc(CNCCCNS(C)(=O)=O)c4)cc3)nc12
growth inhibition [1]: 5%
inhibition [2]: 5%
inhibition [3]: 2%
growth inhibition [4]: 99% (active)
outcome [5]: inactive
outcome [6]: inactive
outcome [7]: inactive
outcome [8]: inactive

COc1ccc2nc(C)cc(Nc3ccc(Cl)cc3)c2c1
growth inhibition [1]: 3%
inhibition [2]: 10%
inhibition [3]: -2%
growth inhibition [4]: 89% (active)
outcome [5]: inactive
outcome [6]: inactive
outcome [7]: inactive
outcome [8]: inactive

Cc1ccc(C)c(Sc2ccc(NC(=O)CN3CCN(C(=O)c4ccco4)CC3)cc2)c1
growth inhibition [1]: 93% (active)
inhibition [2]: 28%
inhibition [3]: 1%
growth inhibition [4]: 96% (active)
outcome [5]: inactive
outcome [6]: inactive
outcome [7]: inactive
outcome [8]: inactive

CC(C)(C)Oc1ccc(NC(=O)c2ccccc2O)cc1
growth inhibition [1]: 67% (active)
inhibition [2]: 4%
inhibition [3]: -6%
growth inhibition [4]: 86% (active)
outcome [5]: inactive
outcome [6]: inactive
outcome [7]: inactive
outcome [8]: inactive

O=C(Nc1cccc(-c2cccc(-c3nc4ccc(C(F)(F)F)cc4[nH]3)c2)c1)c1cccnc1
growth inhibition [1]: 70% (active)
inhibition [2]: 57% (active)
inhibition [3]: -6%
growth inhibition [4]: 100% (active)
outcome [5]: inactive
outcome [6]: inactive
outcome [7]: inactive
outcome [8]: inactive

Cc1cc(NC(=O)NCCN2CCC(NC(=O)c3cccc(Br)c3)C2)c2ccccc2n1 (stereo not drawn)
growth inhibition [1]: 60% (active)
inhibition [2]: -2%
inhibition [3]: -1%
growth inhibition [4]: 100% (active)
outcome [5]: inactive
outcome [6]: inactive
outcome [7]: inactive
outcome [8]: inactive

Cn1ccnc1Sc1ncccc1[N+](=O)[O-]
growth inhibition [1]: 2%
inhibition [2]: 0%
inhibition [3]: -3%
growth inhibition [4]: 96% (active)
outcome [5]: inactive
outcome [6]: inactive
outcome [7]: inactive
outcome [8]: inactive

Cc1cccc2[nH]c(-c3cccc(-c4cccc(CNCc5cnn(-c6ccccc6)n5)c4)c3)nc12
growth inhibition [1]: 38%
inhibition [2]: 12%
inhibition [3]: 1%
growth inhibition [4]: 99% (active)
outcome [5]: inactive
outcome [6]: inactive
outcome [7]: inactive
outcome [8]: inactive

CCC(C)NS(=O)(=O)c1ccc2nc(Nc3cccc(SC)c3)n(C(C)C(C)C)c2c1 (stereo not drawn)
growth inhibition [1]: 70% (active)
inhibition [2]: -1%
inhibition [3]: 2%
growth inhibition [4]: 94% (active)
outcome [5]: inactive
outcome [6]: inactive
outcome [7]: inactive
outcome [8]: inactive

Cc1cc2nc(-c3cccc(C(=O)NC4CCN(Cc5ccccc5)CC4)c3)[nH]c2cc1C
growth inhibition [1]: 13%
inhibition [2]: 32%
inhibition [3]: 2%
growth inhibition [4]: 101% (active)
outcome [5]: inactive
outcome [6]: inactive
outcome [7]: inactive
outcome [8]: inactive

COc1cc(Cc2cnc(N)nc2N)cc(OCCCCC2SC(=O)NC2=O)c1Br (stereo not drawn)
growth inhibition [1]: -2%
inhibition [2]: 15%
inhibition [3]: 4%
growth inhibition [4]: 94% (active)
outcome [5]: inactive
outcome [6]: inactive
outcome [7]: inactive
outcome [8]: inactive

O=C(Nc1ccc(Cl)cc1)Nc1ccc(-c2csc(-c3nc4ccccc4[nH]3)c2)cc1
growth inhibition [1]: 40%
inhibition [2]: 59% (active)
inhibition [3]: -4%
growth inhibition [4]: 90% (active)
outcome [5]: inactive
outcome [6]: inactive
outcome [7]: inactive
outcome [8]: inactive

NC(=NCc1ccccc1)Nc1nc(-c2ccc(OCCCn3ccnc3)cc2)cs1
growth inhibition [1]: 55% (active)
inhibition [2]: 10%
inhibition [3]: 2%
growth inhibition [4]: 100% (active)
outcome [5]: inactive
outcome [6]: inactive
outcome [7]: inactive
outcome [8]: inactive

O=C1C(c2ccccc2)=C(Nc2ccc(OC(F)(F)F)cc2)c2ccccc21
growth inhibition [1]: 96% (active)
inhibition [2]: 18%
inhibition [3]: 1%
growth inhibition [4]: 96% (active)
outcome [5]: inactive
outcome [6]: inactive
outcome [7]: inactive
outcome [8]: inactive

CC(c1cccc(S(=O)(=O)NCc2cccc(C(F)(F)F)c2)c1)N1CCC(N2CCCCC2)CC1 (stereo not drawn)
growth inhibition [1]: 35%
inhibition [2]: 37%
inhibition [3]: 2%
growth inhibition [4]: 99% (active)
outcome [5]: inactive
outcome [6]: inactive
outcome [7]: inactive
outcome [8]: inactive

O=C(NCCNc1nc(NCCNC(=O)Nc2ccccc2)c2ccc(=O)n(-c3c(F)cccc3F)c2n1)Nc1ccccc1
growth inhibition [1]: 87% (active)
inhibition [2]: 1%
inhibition [3]: 6%
growth inhibition [4]: 94% (active)
outcome [5]: inactive
outcome [6]: inactive
outcome [7]: inactive
outcome [8]: inactive

NCC1CCCN1Cc1cccc(-c2ccc(-c3nc4ccccc4[nH]3)s2)c1 (stereo not drawn)
growth inhibition [1]: 66% (active)
inhibition [2]: 16%
inhibition [3]: 3%
growth inhibition [4]: 99% (active)
outcome [5]: inactive
outcome [6]: inactive
outcome [7]: inactive
outcome [8]: inactive

C#CCOc1ccccc1CN1CCC(N2CCc3cc(NC(=O)c4cc(C)on4)ccc32)C1 (stereo not drawn)
growth inhibition [1]: 94% (active)
inhibition [2]: 16%
inhibition [3]: -2%
growth inhibition [4]: 95% (active)
outcome [5]: inactive
outcome [6]: inactive
outcome [7]: inactive
outcome [8]: inactive

CCCCOC(=O)c1ccc(NC(=O)Nc2ccc(Cn3ncc(N4CCCNCC4)c(Cl)c3=O)cc2)cc1
growth inhibition [1]: 74% (active)
inhibition [2]: 2%
inhibition [3]: 2%
growth inhibition [4]: 92% (active)
outcome [5]: inactive
outcome [6]: inactive
outcome [7]: inactive
outcome [8]: inactive

CCN(CCCN1CCCCC1)c1cc(C)nc(Nc2ccc(C)c(C)c2)n1
growth inhibition [1]: 60% (active)
inhibition [2]: 30%
inhibition [3]: -3%
growth inhibition [4]: 101% (active)
outcome [5]: inactive
outcome [6]: inactive
outcome [7]: inactive
outcome [8]: inactive

CN1CCCC(CN2CCN(Cc3ccc(-c4ccc(-c5nc6ccccc6[nH]5)cc4)cc3)CC2)C1 (stereo not drawn)
growth inhibition [1]: 100% (active)
inhibition [2]: 69% (active)
inhibition [3]: 0%
growth inhibition [4]: 101% (active)
outcome [5]: inactive
outcome [6]: inactive
outcome [7]: inactive
outcome [8]: inactive

NOCCCCOc1ccccc1
growth inhibition [1]: 2%
inhibition [2]: 12%
inhibition [3]: -4%
growth inhibition [4]: 99% (active)
outcome [5]: inactive
outcome [6]: inactive
outcome [7]: inactive
outcome [8]: inactive

Cc1cccc2[nH]c(-c3cccc(-c4ccc(CNCCc5ccncc5)cc4)c3)nc12
growth inhibition [1]: 100% (active)
inhibition [2]: 40%
inhibition [3]: -2%
growth inhibition [4]: 100% (active)
outcome [5]: inactive
outcome [6]: inactive
outcome [7]: inactive
outcome [8]: inactive

c1cnc2ccc(NCc3ccc(-c4ccc(CNC5CCCC5)cc4)cc3)cc2c1
growth inhibition [1]: 21%
inhibition [2]: 27%
inhibition [3]: -2%
growth inhibition [4]: 97% (active)
outcome [5]: inactive
outcome [6]: inactive
outcome [7]: inactive
outcome [8]: inactive

CC(C)CN1CCN(c2nc(C#N)c3c(c2C(=S)NC2CCCCC2)CC(C)(C)OC3)CC1
growth inhibition [1]: 99% (active)
inhibition [2]: -4%
inhibition [3]: -2%
growth inhibition [4]: 101% (active)
outcome [5]: inactive
outcome [6]: inactive
outcome [7]: inactive
outcome [8]: inactive

C[C@H](NC(=O)c1c(CN2CCN(C(=O)C(C)(C)C)CC2)c(-c2cccs2)nc2ccccc12)C1CCCCC1
growth inhibition [1]: 62% (active)
inhibition [2]: 2%
inhibition [3]: 3%
growth inhibition [4]: 89% (active)
outcome [5]: inactive
outcome [6]: inactive
outcome [7]: inactive
outcome [8]: inactive

COc1ccc(NC(=O)c2cccc(Br)c2)cc1N1CCN(CCCCCCCN2CCN(c3cc(NC(=O)c4cccc(Br)c4)ccc3OC)CC2)CC1
growth inhibition [1]: 93% (active)
inhibition [2]: 97% (active)
inhibition [3]: 0%
growth inhibition [4]: 99% (active)
outcome [5]: inactive
outcome [6]: inactive
outcome [7]: inactive
outcome [8]: inactive

COc1ccc(-c2cc(-c3nc4ccc(C(=O)N5CCOCC5)cc4[nH]3)c(=O)n(C)c2)cc1OC
growth inhibition [1]: 95% (active)
inhibition [2]: 6%
inhibition [3]: 4%
growth inhibition [4]: 93% (active)
outcome [5]: inactive
outcome [6]: inactive
outcome [7]: inactive
outcome [8]: inactive

O=C(Nc1ccon1)c1cc(-c2cccnc2)nc2ccc(Br)cc12
growth inhibition [1]: 77% (active)
inhibition [2]: 7%
inhibition [3]: -3%
growth inhibition [4]: 99% (active)
outcome [5]: inactive
outcome [6]: inactive
outcome [7]: inactive
outcome [8]: inactive

Cn1cc(CCNc2ccnc(N3CCC(c4ncc[nH]4)CC3)n2)c2ccccc21
growth inhibition [1]: 5%
inhibition [2]: 12%
inhibition [3]: 3%
growth inhibition [4]: 92% (active)
outcome [5]: inactive
outcome [6]: inactive
outcome [7]: inactive
outcome [8]: inactive

NC(N)=Nc1nc(-c2cccc(NC(=O)NCCc3c[nH]c4ccc(OCc5ccccc5)cc34)c2)cs1
growth inhibition [1]: 30%
inhibition [2]: -2%
inhibition [3]: 0%
growth inhibition [4]: 101% (active)
outcome [5]: inactive
outcome [6]: inactive
outcome [7]: inactive
outcome [8]: inactive

CC(C)CCNCc1ccc(OCc2cccc(C(=O)Nc3ccccc3)c2)c(I)c1
growth inhibition [1]: 59% (active)
inhibition [2]: 25%
inhibition [3]: 0%
growth inhibition [4]: 100% (active)
outcome [5]: inactive
outcome [6]: inactive
outcome [7]: inactive
outcome [8]: inactive
